# PubChem BioAssay
# “And” between values parts separate entries of the source, which are not always exact repeats. Identical values can stand only once. Records with an inconclusive call do not appear. The source made the active and inactive calls. Unless noted, the rule behind the calls is not given here.
# What was measured:
# [1] = compounds altering circadian rhythm period length – cell-based, LOPAC library, luminescence reporter (AID 2774); conditions: circadian reporter cells, at 7 µM, actives lie on both sides;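 note: values are relative to mean of DMSO wells on each plate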
# [2] = P. berghei load reduction in hepatocytes – cell-based, HepG2, luciferase luminescence, HepG2 viability, primary screen (AID 624349; in the data active = parasite load remaining mostly below about 12%, no sharp cut-off; inactive = mostly above about 10%;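 note: 100% = mean of DMSO negative control wells on the same plate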); conditions: P. berghei liver stage in HepG2, luciferase luminescence, concentration not given here; parasite load remaining: stronger effect = lower value; viability: measured here: HepG2 viability without parasites
# [3] = system: Hepatitis C virus NS3 helicase; experiment: blockers of NS3h binding to ssDNA – biochemical, fluorescence polarization, LOPAC1280 library, primary screen (AID 687035; in the data active = inhibition above about 37%); conditions: Purified HCV NS3 helicase, Cy5-dT15 ssDNA binding fluorescence polarization; stronger effect = higher value; concentration not given here
# [4] = compounds altering Cy5-DNA-NS3h complex signal – biochemical, LOPAC1280, artefact control for HCV NS3 helicase inhibitor project (AID 687037); conditions: Cy5-DNA-NS3h complex fluorescence interference counterscreen
# [5] = signal quenchers or enhancers, Cy5 substrate/SSB – biochemical, NIH Clinical Collection, E. coli SSB, artefact control for HCV NS3 helicase inhibitor project (AID 743268); conditions: Cy5-oligo bound E. coli SSB, fluorescence interference
# [6] = system: Hepatitis C virus NS3 helicase; experiment: blockers of NS3h binding to DNA – biochemical, fluorescence polarization, NIH Clinical Collection, primary screen (AID 743270); conditions: NS3 helicase binding to Cy5-dT15 DNA, stronger effect = higher value, concentration not given here
# [7] = biological target: Single-stranded DNA-binding protein (Escherichia coli (strain K12)) (UniProt P0AGE0); experiment: SSB-ssDNA binding inhibitors – biochemical, fluorescence polarization, NIH Clinical Collection, counter-screen for HCV NS3 helicase inhibitor project (AID 743271; in the data active = inhibition above about 28%); conditions: E. coli SSB-DNA binding, stronger effect = higher value, concentration not given here
# [8] = compounds distorting NS3 helicase fluorescence signal – biochemical, NIH Clinical Collection, artefact control for HCV NS3 helicase inhibitor project (AID 743272); conditions: fluorescence interference counterscreen, HCV NS3 helicase assay; stronger effect = lower value;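 note: HCV NS3 helicase with a Cy5 labelled single stranded DNA probe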
# [9] = system: Neuropilin-2 / VEGF-C interaction (human); experiment: small molecules blocking Neuropilin-2/VEGF-C interaction – biochemical, microplate binding format, z-score (AID 743281); conditions: microplate NRP2/VEGF-C binding assay; stronger effect = lower value
# [10] = modulation of C. elegans fzo-1 (AID 1259413);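 note: fzo-1 mutant C. elegans worms in liquid wells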; conditions: C. elegans fzo-1 modulator screen, mean read-out; stronger effect = higher value
# [11] = viability loss with induced miR-34 in A549 – imaging, A549 dox-inducible miR-34, nuclei and caspase counts, primary screen (AID 1347080;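 active = compounds whose cell count with miR-34 switched on is under 0.7 times the count with it off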); conditions: A549 miR-34 inducible, Hoechst nuclei count, 48 h
# [12] = blockers of cellular phospholipid synthesis – cell-based, LOPAC library, screen 4, primary screen (AID 1347384); conditions: animal cells, phospholipid biosynthesis inhibition screen; at 10 µM
# [13] = galactose survival enhancers in mitochondrial complex I cybrids – cell-based, galactose medium, ATP luminescence, primary screen (AID 1645843;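 active = z-score of at least 1.8 in each of two replicates, scored against plate mean and spread of sample wells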;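 note: positive z means more ATP and so rescue of galactose-driven cybrid death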); conditions: complex I mutant cybrid cells, 72 h, stronger effect = higher value
# [14] = biological target: ATP-dependent translocase ABCB1 (Homo sapiens) (UniProt P08183); experiment: P-glycoprotein substrate transport blockade – cell-based (AID 377; in the data active = fluorescence slope change above about 50%); conditions: MDR1-expressing cells, fluorescent substrate accumulation slope; stronger effect = higher value; concentration not given here
# [15] = compounds altering viability of human ES cells (AID 493140); conditions: human embryonic stem cell survival screen; stronger effect = higher value;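 note: cells exposed to compounds for four days before counting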
# [16] = viability loss in pontine glioma line – cell-based, SU-DIPG-XVII, MIPE5.0, CellTiter-Glo, qHTS, dose response (AID 1347060; cut-off not given, nearly all actives have AC50 up to about 26 µM;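 for AC50: cells exposed to compound for 48 hours before viability readout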); conditions: CellTiter-Glo ATP luminescence
# [17] = viability loss in pontine glioma line – cell-based, JHH-DIPG-1, MIPE4.0, CellTiter-Glo, qHTS, dose response (AID 1347062; cut-off not given, nearly all actives have AC50 up to about 27 µM;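 note: cells exposed to compound for two days before readout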); conditions: JHH-DIPG-1 viability, CellTiter-Glo ATP luminescence
# [18] = viability loss in pontine glioma line – cell-based, SU-DIPG-IV, MIPE4.0, CellTiter-Glo, qHTS, dose response (AID 1347063; cut-off not given, nearly all actives have AC50 up to about 30 µM;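 note: compound exposure lasted 48 hours before the viability readout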); conditions: CellTiter-Glo ATP luminescence
# [19] = viability loss in pontine glioma line – cell-based, SU-DIPG-XIII, MIPE5.0, CellTiter-Glo, qHTS, dose response (AID 1347064; cut-off not given, nearly all actives have AC50 up to about 23 µM;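 for AC50: cells exposed to compound for 48 hours before the viability read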); conditions: CellTiter-Glo ATP luminescence
# [20] = viability loss in pontine glioma line – cell-based, SU-DIPG-XXV, MIPE5.0, CellTiter-Glo, qHTS, dose response (AID 1347065; cut-off not given, nearly all actives have AC50 up to about 26 µM;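 note: cells exposed to compound for 48 hours before ATP readout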); conditions: CellTiter-Glo ATP luminescence
# [21] = JHH-DIPG-1 glioma cell viability, MIPE5.0 library, CellTiter-Glo luminescence, qHTS (AID 1347067; cut-off not given, nearly all actives have AC50 up to about 26 µM;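 note: cells exposed to compound for 48 hours before readout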); conditions: JHH-DIPG-1 glioma viability, CellTiter-Glo ATP luminescence
# [22] = growth inhibition of DIPG cells – cell-based, MIPE5.0 library, qHTS (AID 1347068; cut-off not given, nearly all actives have IC50 up to about 30 µM;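 for IC50: cells exposed to compound for 48 hours before viability readout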); conditions: SU-DIPG-XXV viability
# [23] = MELAS cybrid and Rieske KO viability enhancers – cell-based, MELAS cybrids, Rieske KO mouse fibroblasts, CellTiter-Glo, primary screen (AID 1508586;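 active = mean z-score across replicates of 1.96 or higher in either the MELAS or the Rieske mutant cell line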;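 note: z relative to plate mean and SD of compound and empty wells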); conditions: low glucose
# [24] = biological target: NAD(+) hydrolase SARM1 (Homo sapiens) (UniProt Q6SZW1); experiment: blocking NAD cleavage by SARM1 SAM-TIR – cell lysate, NAD-Glo luminescence (AID 1508614;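 active = compound whose remaining NAD level is above about 45 nM, limit read from the data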;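 note: higher remaining NAD means stronger inhibition of SARM1 NADase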); conditions: SAM-TIR HEK293T lysate NADase, at 1 µM, stronger effect = higher value
# [25] = EMT-state selective cytotoxicity in co-culture – imaging, PC-3E GFP, TEM4-18 mCherry, primary screen (AID 1345086;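 active = compounds killing one labelled cell type while sparing the other, by normalised counts and ratio limits, not self-fluorescent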;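 for all read-outs here: cells exposed to compound for 72 h before imaging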;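 for red/green cell ratio (normalised): normalised mesenchymal count divided by normalised epithelial count so high means epithelial killing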); conditions: PC-3E GFP / TEM4-18 mCherry co-culture, imaging cell counts, at 1 µM; for red/green cell ratio (normalised): actives lie on both sides, counts scaled to control wells, 1 = unselective
# [26] = growth inhibition of DIPG cells – cell-based, MIPE4.0 library, CellTiter-Glo luminescence, qHTS (AID 1347066; cut-off not given, nearly all actives have AC50 up to about 30 µM;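 note: cells exposed to compound for 48 hours before readout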); conditions: SU-DIPG-VI viability, CellTiter-Glo ATP luminescence
# [27] = compounds altering HSF1 focus formation in cells – imaging, Selleck Cancer Library (AID 1347162; in the data active = plate-normalised HSF1 focus index below about 0.46); conditions: human cells, HSF1 nuclear foci imaging, at 10 µM; SSMD: measured here: HSF1 foci SSMD mean; cell count: measured here: cell number; plate-normalised HSF1 focus index: stronger effect = lower value
# [28] = biological target: Mitogen-activated protein kinase 7 (Homo sapiens) (UniProt Q13164); experiment: Gal4-ERK5 driven luciferase induction – cell-based, HTS, primary screen (AID 1508626;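 active = luciferase signal above three times the same-plate solvent-only control wells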;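 note: luciferase driven by Gal4-ERK5 fusion binding five Gal4 sites before minimal TATA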); conditions: HeLa Gal4-ERK5 transactivation, 18 h, at 5 µM, stronger effect = higher value
# [29] = stronger effect = lower value, cell number ratio, induced over uninduced
# [30] = measured here: relative caspase fold change +Dox/-Dox
# [31] = measured here: total cells with miR-34 induction, stronger effect = lower value
# [32] = measured here: total cells without miR-34 induction
# [33] = measured here: epithelial PC-3E GFP cell survival
# [34] = measured here: mesenchymal TEM4-18 mCherry cell survival
# NAD(+) hydrolase SARM1 (Homo sapiens), sequence (Q6SZW1 whole entry, looked up): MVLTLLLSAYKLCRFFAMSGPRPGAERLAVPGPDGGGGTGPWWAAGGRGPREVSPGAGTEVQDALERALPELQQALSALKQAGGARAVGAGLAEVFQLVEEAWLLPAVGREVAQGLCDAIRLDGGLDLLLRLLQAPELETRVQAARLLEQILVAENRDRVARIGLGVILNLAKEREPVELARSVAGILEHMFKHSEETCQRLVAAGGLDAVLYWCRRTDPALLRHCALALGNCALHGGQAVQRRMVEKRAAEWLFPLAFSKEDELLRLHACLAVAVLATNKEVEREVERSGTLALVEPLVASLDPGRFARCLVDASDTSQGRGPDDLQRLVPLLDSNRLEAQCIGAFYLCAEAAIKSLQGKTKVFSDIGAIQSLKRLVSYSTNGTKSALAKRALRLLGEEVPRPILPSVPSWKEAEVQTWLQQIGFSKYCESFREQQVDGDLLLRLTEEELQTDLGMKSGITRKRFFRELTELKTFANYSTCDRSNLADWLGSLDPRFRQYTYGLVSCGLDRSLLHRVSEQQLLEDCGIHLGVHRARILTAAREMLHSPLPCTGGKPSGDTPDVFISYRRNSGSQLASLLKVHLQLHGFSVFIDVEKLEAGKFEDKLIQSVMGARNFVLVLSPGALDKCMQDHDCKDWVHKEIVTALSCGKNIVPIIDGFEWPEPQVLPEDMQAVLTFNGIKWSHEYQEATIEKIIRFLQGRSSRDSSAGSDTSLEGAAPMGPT
# Mitogen-activated protein kinase 7 (Homo sapiens), sequence (Q13164 whole entry, looked up, the tested form may be a part): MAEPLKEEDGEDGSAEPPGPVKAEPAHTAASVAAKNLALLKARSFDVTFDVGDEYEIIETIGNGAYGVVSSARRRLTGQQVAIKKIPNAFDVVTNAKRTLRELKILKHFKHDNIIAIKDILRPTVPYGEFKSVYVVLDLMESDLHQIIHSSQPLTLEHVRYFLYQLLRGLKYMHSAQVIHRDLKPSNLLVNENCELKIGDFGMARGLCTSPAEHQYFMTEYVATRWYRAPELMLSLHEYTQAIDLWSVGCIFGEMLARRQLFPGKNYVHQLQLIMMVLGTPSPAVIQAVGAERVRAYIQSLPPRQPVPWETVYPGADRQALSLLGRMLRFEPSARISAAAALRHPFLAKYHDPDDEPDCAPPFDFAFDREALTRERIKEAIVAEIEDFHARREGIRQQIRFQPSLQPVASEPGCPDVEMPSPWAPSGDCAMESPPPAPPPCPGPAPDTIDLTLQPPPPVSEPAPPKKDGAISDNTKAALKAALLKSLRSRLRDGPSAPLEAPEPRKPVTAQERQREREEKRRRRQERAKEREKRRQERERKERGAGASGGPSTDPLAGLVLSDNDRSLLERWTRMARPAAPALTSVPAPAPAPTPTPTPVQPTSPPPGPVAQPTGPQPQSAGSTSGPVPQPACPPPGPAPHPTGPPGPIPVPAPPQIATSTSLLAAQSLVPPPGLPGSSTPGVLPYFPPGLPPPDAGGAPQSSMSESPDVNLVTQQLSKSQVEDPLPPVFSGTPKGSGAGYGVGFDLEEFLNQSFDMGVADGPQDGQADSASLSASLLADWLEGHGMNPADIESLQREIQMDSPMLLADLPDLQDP
# ATP-dependent translocase ABCB1 (Homo sapiens), sequence (P08183 whole entry, looked up): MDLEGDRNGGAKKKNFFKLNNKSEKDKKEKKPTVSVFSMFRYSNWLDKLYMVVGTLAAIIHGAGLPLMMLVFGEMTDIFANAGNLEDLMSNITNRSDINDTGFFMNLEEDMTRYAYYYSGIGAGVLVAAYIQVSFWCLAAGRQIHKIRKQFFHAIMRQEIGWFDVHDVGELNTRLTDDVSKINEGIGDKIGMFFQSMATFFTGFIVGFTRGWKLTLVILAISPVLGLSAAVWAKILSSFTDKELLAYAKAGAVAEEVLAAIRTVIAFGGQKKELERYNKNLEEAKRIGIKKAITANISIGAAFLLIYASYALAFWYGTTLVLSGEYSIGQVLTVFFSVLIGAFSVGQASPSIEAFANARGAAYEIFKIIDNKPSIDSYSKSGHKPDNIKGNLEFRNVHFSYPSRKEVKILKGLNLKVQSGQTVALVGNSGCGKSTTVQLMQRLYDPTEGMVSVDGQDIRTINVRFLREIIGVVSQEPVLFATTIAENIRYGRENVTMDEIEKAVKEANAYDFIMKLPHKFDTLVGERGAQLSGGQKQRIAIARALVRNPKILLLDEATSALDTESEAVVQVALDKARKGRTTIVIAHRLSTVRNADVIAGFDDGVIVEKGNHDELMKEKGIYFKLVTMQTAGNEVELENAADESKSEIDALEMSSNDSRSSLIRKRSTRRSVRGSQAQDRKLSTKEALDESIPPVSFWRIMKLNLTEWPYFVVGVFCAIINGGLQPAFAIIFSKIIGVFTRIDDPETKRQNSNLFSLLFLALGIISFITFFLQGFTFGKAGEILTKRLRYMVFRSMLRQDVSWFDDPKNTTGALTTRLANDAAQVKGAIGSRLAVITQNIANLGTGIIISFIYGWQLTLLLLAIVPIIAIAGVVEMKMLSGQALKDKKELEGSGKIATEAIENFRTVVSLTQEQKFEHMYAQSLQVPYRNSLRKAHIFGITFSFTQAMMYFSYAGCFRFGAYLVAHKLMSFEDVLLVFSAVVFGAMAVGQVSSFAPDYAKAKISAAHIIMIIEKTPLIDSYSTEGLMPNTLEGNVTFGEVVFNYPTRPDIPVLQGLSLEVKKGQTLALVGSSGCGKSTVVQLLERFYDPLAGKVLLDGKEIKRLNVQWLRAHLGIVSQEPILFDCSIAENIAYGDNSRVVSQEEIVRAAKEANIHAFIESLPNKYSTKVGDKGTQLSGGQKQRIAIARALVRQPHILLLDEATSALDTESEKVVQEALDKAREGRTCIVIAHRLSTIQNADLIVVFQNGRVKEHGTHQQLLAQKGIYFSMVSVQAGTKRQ
compound,measurement,setting,value
CN1CCN(c2nc3cc(C(F)(F)F)ccc3n3cccc23)CC1,period change,[1],-0.085 h (inactive)
same,parasite load remaining,[2],58.1% (inactive)
same,viability,[2],68%
same,inhibition,[3],-3% (inactive)
same,fluorescence ratio (interference),[4],1 (inactive)
same,fluorescence ratio,[5],0.95 (inactive)
same,inhibition,[6],-10.7% (inactive)
same,inhibition,[7],1.97% (inactive)
same,fluorescence ratio,[8],0.95 (inactive)
same,z-score,[9],-0.53 (inactive)
same,mean signal,[10],175 (inactive)
same,fold change,[11]; [29],1 (inactive) and 0.87 (inactive)
same,fold change,[11]; [30],1.47 and 0.615
same,cell count,[11]; [31],7250 and 7950
same,cell count,[11]; [32],7230 and 9140
same,outcome,[12],inactive
same,z-score,[13],-0.85 (inactive) and -1.01 (inactive)
CC(=O)SCC(Cc1ccccc1)C(=O)NCC(=O)OCc1ccccc1 (stereo not drawn),fluorescence slope change,[14],12.8% (inactive)
same,survival,[15],6.5 (inactive)
same,fluorescence ratio,[5],0.96 (inactive)
same,inhibition,[6],3.56% (inactive)
same,inhibition,[7],2.21% (inactive)
same,fluorescence ratio,[8],0.86 (inactive)
same,z-score,[9],-0.263 (inactive)
same,mean signal,[10],251 (inactive)
same,outcome,[16],inactive
same,AC50,[17],469 nM (active)
same,AC50,[18],833 nM (active)
same,outcome,[19],inactive
same,outcome,[20],inactive
same,outcome,[21],inactive
same,outcome,[22],inactive
same,z-score,"[23]; MELAS cybrid survival, CellTiter-Glo 48 h, stronger effect = higher value",-0.406 (inactive) and 0.283 (inactive) and 0.224 (inactive)
same,z-score,"[23]; Rieske KO mouse fibroblast survival, CellTiter-Glo 72 h",0.561 and 0.494 and -0.589
same,remaining NAD,[24],10 nM (inactive)
same,z-score,[13],0.9 (inactive) and 0.57 (inactive)
COc1cccc2c1C(=O)c1c(O)c3c(c(O)c1C2=O)C[C@@](O)(C(=O)CO)C[C@@H]3O[C@H]1C[C@H](N)[C@@H](O)[C@H](C)O1,parasite load remaining,[2],-0.12% (inactive)
same,viability,[2],25.2%
same,fluorescence ratio,[5],0.11 (active)
same,inhibition,[6],4.36% (inactive)
same,inhibition,[7],17.6% (inactive)
same,fluorescence ratio,[8],0.41 (active)
same,z-score,[9],-0.603 (inactive)
same,mean signal,[10],274 (inactive)
same,red/green cell ratio (normalised),[25],2.46 (active)
same,normalised cell number,[25]; [33],0.19
same,normalised cell number,[25]; [34],0.46
same,AC50,[16],332 nM (active)
same,AC50,[17],372 nM (active)
same,AC50,[18],833 nM (active)
same,AC50,[19],833 nM (active)
same,AC50,[20],1180 nM (active)
same,AC50,[26],4180 nM (active)
same,AC50,[21],2350 nM (active)
same,IC50,[22],9340 nM (active)
same,SSMD,[27],-16.4
same,cell count,[27],7260
same,plate-normalised HSF1 focus index,[27],0.155 (active)
same,remaining NAD,[24],10 nM (inactive)
same,luciferase signal,[28],20 AU (inactive)
CCCCC(=O)O[C@H]1CC[C@H]2[C@@H]3CCc4cc(O)ccc4[C@H]3CCC12C (stereo partly drawn),mean signal,[10],242 (inactive)
CC[C@]1(O)CC2CN(CCc3c([nH]c4ccccc34)[C@@](C(=O)OC)(c3cc4c(cc3OC)N(C=O)[C@H]3[C@@](O)(C(=O)OC)[C@H](OC(C)=O)[C@]5(CC)C=CCN6CC[C@]43[C@@H]65)C2)C1 (stereo partly drawn),parasite load remaining,[2],70.4% (inactive) and 43.2% (inactive)
same,viability,[2],103% and 123%
same,fluorescence ratio,[5],0.94 (inactive)
same,inhibition,[6],-2.84% (inactive)
same,inhibition,[7],0.39% (inactive)
same,fluorescence ratio,[8],0.92 (inactive)
same,outcome,[9],inactive
same,mean signal,[10],261 (inactive)
same,red/green cell ratio (normalised),[25],0.69 (inactive)
same,normalised cell number,[25]; [33],0.19
same,normalised cell number,[25]; [34],0.13
same,fold change,[11]; [29],0.983 (inactive)
same,fold change,[11]; [30],2.57
same,cell count,[11]; [31],1600
same,cell count,[11]; [32],1630
same,SSMD,[27],1.41
same,cell count,[27],6460
same,plate-normalised HSF1 focus index,[27],1.08 (inactive)
CCOC(=O)C1(CCCCCCOc2ccc(Cl)cc2)CO1 (stereo not drawn),parasite load remaining,[2],85.5% (inactive)
same,viability,[2],89%
same,fluorescence ratio,[5],1.01 (inactive)
same,inhibition,[6],1.98% (inactive)
same,inhibition,[7],-2.41% (inactive)
same,fluorescence ratio,[8],0.93 (inactive)
same,z-score,[9],-0.326 (inactive)
same,mean signal,[10],266 (inactive)
same,fold change,[11]; [29],0.886 (inactive)
same,fold change,[11]; [30],1.28
same,cell count,[11]; [31],7740
same,cell count,[11]; [32],8740
same,z-score,[13],0.13 (inactive)
CC(=O)OCC(=O)C12OC(C)(C)O[C@@H]1C[C@H]1[C@@H]3C[C@H](F)C4=CC(=O)C=CC4(C)[C@@]3(F)[C@@H](O)CC12C (stereo partly drawn),mean signal,[10],228 (inactive)
